In PubChem BioAssay AID1645857 (Buhrlage Lab, Dana-Farber Cancer Institute and Novartis …, 2021):
Hit rate of the full screen: of about 47,000 compounds, about 1,400 (3%) were called active. Shown is part of a subset that was picked to be rich in actives. Values without a mark were called inactive. Rule as the data show it: active = inhibition above about 30%; inactive = the rest.

Each molecule was assayed against Ubiquitin carboxyl-terminal hydrolase 28 (Homo sapiens) (UniProt Q96RU2) (assay: blocks human USP28 ubiquitin-rhodamine cleavage (AID 1645857)). Settings: purified USP28, Ub-rhodamine cleavage fluorescence, 30 min; at 25 µM; active compounds read high.
Ubiquitin carboxyl-terminal hydrolase 28 (Homo sapiens), sequence (Q96RU2 whole entry, looked up): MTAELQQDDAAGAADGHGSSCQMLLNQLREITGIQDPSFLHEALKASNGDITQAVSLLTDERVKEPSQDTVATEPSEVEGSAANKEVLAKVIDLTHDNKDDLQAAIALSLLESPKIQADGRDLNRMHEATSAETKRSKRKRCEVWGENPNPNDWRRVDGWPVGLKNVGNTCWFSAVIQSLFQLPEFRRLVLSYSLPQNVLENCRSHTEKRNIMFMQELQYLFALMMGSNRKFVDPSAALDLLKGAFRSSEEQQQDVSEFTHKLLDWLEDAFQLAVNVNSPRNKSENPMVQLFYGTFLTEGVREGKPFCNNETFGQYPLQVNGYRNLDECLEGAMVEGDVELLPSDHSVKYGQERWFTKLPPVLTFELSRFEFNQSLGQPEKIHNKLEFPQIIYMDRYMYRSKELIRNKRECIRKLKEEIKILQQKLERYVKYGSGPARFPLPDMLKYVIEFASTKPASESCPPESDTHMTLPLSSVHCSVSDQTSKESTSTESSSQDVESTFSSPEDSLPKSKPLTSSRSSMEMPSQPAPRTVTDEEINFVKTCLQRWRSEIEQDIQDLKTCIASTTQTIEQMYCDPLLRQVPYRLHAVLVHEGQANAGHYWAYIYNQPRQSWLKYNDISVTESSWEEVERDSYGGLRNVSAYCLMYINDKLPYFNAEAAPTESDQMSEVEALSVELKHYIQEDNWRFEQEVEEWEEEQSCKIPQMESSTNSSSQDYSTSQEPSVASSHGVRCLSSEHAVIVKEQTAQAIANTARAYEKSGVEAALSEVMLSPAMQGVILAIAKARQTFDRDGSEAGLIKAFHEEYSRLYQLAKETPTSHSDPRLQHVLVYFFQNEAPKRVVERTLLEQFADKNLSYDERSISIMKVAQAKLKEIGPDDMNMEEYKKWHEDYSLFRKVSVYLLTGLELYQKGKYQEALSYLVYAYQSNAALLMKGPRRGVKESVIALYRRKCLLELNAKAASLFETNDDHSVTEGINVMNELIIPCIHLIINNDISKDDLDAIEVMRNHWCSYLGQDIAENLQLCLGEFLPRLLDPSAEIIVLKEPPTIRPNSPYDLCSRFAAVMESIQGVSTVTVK

Q: With `O=c1c2c(ncn2C2CCCC2)n(Cc2ccccc2)c(=O)n1Cc1ccccc1` as the molecule, how does the inhibition read?
A: 6.37%

Q: Which inhibition does the source give for `O=C(COc1ccccc1)N1CCc2[nH]nc(-c3ccccc3)c2C1` here?
A: 5.14%

Q: For `COc1cccc(-c2noc(CN3CCCC3c3cc(OC)ccc3OC)n2)c1` (stereo unspecified), which inhibition is on record?
A: -19.5%

Q: Which inhibition does the source give for `CSc1ncccc1C(=O)OCc1ccc(Br)cc1` here?
A: 76.8% (active)

Q: Which inhibition does the source give for `CCc1ccccc1NC(=O)N1CCCC1c1ccnn1CC` (stereo unspecified) here?
A: 12.8%

Q: Which inhibition does the source give for `CSc1ncccc1C(=O)Nc1ccnn1C(C)c1ccncc1` (stereo unspecified) here?
A: -28.1%

Q: `COc1ccccc1C(=O)Nc1cccc(Oc2ccccc2)c1` was tested. Which inhibition did it give?
A: 19.6%

Q: `CC(C)Cc1nc2sc3c(NCc4ccco4)ncnc3c2c2c1CCC2` was tested. Which inhibition did it give?
A: 21.3%

Q: How did the inhibition turn out when `Cc1ccc(C(=O)Nc2nc3c(s2)CCC3C(=O)NCc2ccncc2)cc1` (stereo unspecified) was run?
A: 37.1% (active)

Q: Which inhibition does the source give for `Cc1c(Cl)cccc1NC(=O)C[n+]1cc(-c2ccc(Cl)cc2)n2c1CCC2` here?
A: 10.7%

Q: `CCCc1cc(=O)[nH]c(N2CCN(c3ccc(Cl)cc3)CC2)n1` was tested. Which inhibition did it give?
A: 0.253%

Q: How did the inhibition turn out when `Cc1cc(C)n2nc(C(=O)N(C)C(c3ccccc3)c3ccccc3)nc2n1` was run?
A: 5.86%

Q: Which inhibition does the source give for `Clc1cc2nc(N3CCN(c4ccccn4)CC3)c3nncn3c2cc1Cl` here?
A: 36.5% (active)

Q: Which inhibition does the source give for `CNc1nc2c(c(=O)n1C)CN(C(=O)Nc1ccccc1Oc1ccccc1)CC2` here?
A: 14.2%

Q: How did the inhibition turn out when `COc1ccccc1CC(NC(C)=O)C(=O)NC1CCN(C(=O)c2cccc(C)c2)CC1` (stereo unspecified) was run?
A: -1.93%

Q: With `COc1ccc(CC(=O)Nc2ccc3c(c2)CN(C(=O)c2ccco2)CC3)cc1` as the molecule, how does the inhibition read?
A: 23.1%

Q: With `Brc1ccc2[nH]c3c(NCCCN4CCOCC4)ncnc3c2c1` as the molecule, how does the inhibition read?
A: -18.8%

Q: For `CN1CCC(N(C)C(=O)c2ccc(Cl)c(S(=O)(=O)Nc3ccccc3C(=O)N(C)C3CCN(C)CC3)c2)CC1`, which inhibition is on record?
A: -0.184%

Q: With `Cc1cccc(NC(=O)c2cnn3c2NC2=C(C(=O)CCC2)C3c2ccccc2)c1` (stereo unspecified) as the molecule, how does the inhibition read?
A: -27.3%

Q: `COc1ccc(S(=O)(=O)c2cnc3cc(OC)c(OC)cc3c2N2CCOCC2)cc1` was tested. Which inhibition did it give?
A: 3.3%

Q: `CC(CCc1ccccc1)NCc1c(C(=O)O)n(Cc2ccccc2F)c2ccccc12` (stereo unspecified) was tested. Which inhibition did it give?
A: 23%

Q: For `CCn1c(SCc2cccc(C)c2)nnc1-c1cnccn1`, which inhibition is on record?
A: 58.5% (active)

Q: `COc1ccc(-c2[nH]c3ccccc3c2SCCNC(=O)c2ccc(S(=O)(=O)N3CCOCC3)cc2)cc1` was tested. Which inhibition did it give?
A: 32.8% (active)

Q: `Cc1nc2ccccc2n1CCNC(=O)c1ccccc1Cl` was tested. Which inhibition did it give?
A: -3.71%

Q: How did the inhibition turn out when `CC(C)C(=O)Nc1nc2ccc(CCC(=O)Nc3ccc(F)cc3)cc2s1` was run?
A: -0.104%

Q: How did the inhibition turn out when `Cc1nc(C2CCCN(C(=O)c3cccnc3N)C2)nc2c1CC(=O)N2Cc1ccccc1` (stereo unspecified) was run?
A: -6.04%

Q: `Cc1ccc(CNC(=O)CCCn2c(=O)c3sccc3n(CC(=O)OCc3ccccc3)c2=O)cc1` was tested. Which inhibition did it give?
A: 45.6% (active)

Q: For `CN1CCN(S(=O)(=O)c2cccc(C(=O)Nc3cccc(S(N)(=O)=O)c3)c2)CC1`, which inhibition is on record?
A: 0.55%

Q: For `COc1cccc(C2c3[nH]c4ccccc4c3C[C@@H]3C(=O)N(CCCn4ccnc4)CC(=O)N23)c1` (stereo partly specified), which inhibition is on record?
A: -0.857%

Q: `CCOC(=O)c1ccc(NC(=O)CSc2nnc(CNC(=O)c3ccc(OC)cc3)n2C)cc1` was tested. Which inhibition did it give?
A: -5.59%

Q: For `N#Cc1ccccc1Cn1c(=O)n(CCCC(=O)NCc2ccc(F)cc2)c(=O)c2ccccc21`, which inhibition is on record?
A: 8.1%

Q: `c1ccc(-c2ccc(NCc3ccc4c(c3)OCO4)nn2)cc1` was tested. Which inhibition did it give?
A: 61.2% (active)

Q: For `CC(C)c1ccc(OCC(=O)NCc2nnnn2-c2ccc(Cl)cc2)cc1`, which inhibition is on record?
A: 20.1%

Q: For `COc1ccc(-c2cnc(SCCNC(=O)c3cccc(F)c3)[nH]2)cc1`, which inhibition is on record?
A: 12.3%

Q: How did the inhibition turn out when `O=C1NC2(CCCc3ccccc32)C(=O)N1Cc1csc(-c2ccc(Cl)cc2)n1` (stereo unspecified) was run?
A: 2.68%

Q: How did the inhibition turn out when `CC1CCN(S(=O)(=O)N2CCCC(C(=O)Nc3ccccc3Cl)C2)CC1` (stereo unspecified) was run?
A: -2.94%

Q: Which inhibition does the source give for `Clc1ccc(C[n+]2cc(-c3ccc(Cl)cc3)n3c2CCC3)cc1` here?
A: 54.6% (active)

Q: `O=C(NCC(c1cccnc1)N1CCc2ccccc2C1)c1cccc(F)c1` (stereo unspecified) was tested. Which inhibition did it give?
A: -8.37%

Q: With `Cn1nc(C2CCCN(Cc3cc(F)cc(F)c3)C2)c2nccnc21` (stereo unspecified) as the molecule, how does the inhibition read?
A: -9.38%

Q: How did the inhibition turn out when `O=C(NC1CCCC1)c1ccccc1N1C(=O)[C@@H]2Cc3c([nH]c4ccccc34)C(c3ccc(F)cc3)N2C1=O` (stereo partly specified) was run?
A: -2.2%

Q: With `COc1cccc(C(=O)N2CCCC2c2nc(-c3ccccc3)no2)c1` (stereo unspecified) as the molecule, how does the inhibition read?
A: 1.43%

Q: Which inhibition does the source give for `CCc1cc(=O)oc2cc(C)cc(OCC(=O)N3CCC4(O)CCCCC4C3)c12` (stereo unspecified) here?
A: -0.0724%

Q: For `CC(C)(C)c1nn(-c2ccccc2)c2[nH]c(=O)c(CNCCc3ccccc3)cc12`, which inhibition is on record?
A: 20.3%

Q: How did the inhibition turn out when `Cc1ccc(-c2nnc(CCC(=O)O)o2)cc1` was run?
A: -0.555%

Q: How did the inhibition turn out when `COc1ccc(NC(=O)CC[C@@H]2NC(=O)N([C@@H](C)c3ccccc3)C2=O)cc1` was run?
A: 8.47%

Q: With `COc1cccc(N2C(=O)c3cccnc3C2Nc2ccc(C)c(C)c2)c1` (stereo unspecified) as the molecule, how does the inhibition read?
A: -14.4%

Q: For `COc1cc(-c2nc3sc4c(c3c(=O)[nH]2)CCC(C)C4)ccc1OCc1ccc(C)cc1` (stereo unspecified), which inhibition is on record?
A: 13.3%

Q: For `COc1cccc(-c2cnc(C(O)c3sccc3C)[nH]2)c1` (stereo unspecified), which inhibition is on record?
A: -14.5%

Q: Which inhibition does the source give for `Cc1ccc(C)c(NC(=O)c2cn(C)cc3c(=O)n(-c4ccccc4)nc2-3)c1` here?
A: 2.87%

Q: With `Cn1cc(CCNC(=O)Nc2cc(F)ccc2F)c2cccnc21` as the molecule, how does the inhibition read?
A: 44.1% (active)

Q: With `N#CC1=C(N)Oc2nc[nH]c(=O)c2C1c1cccc(F)c1` (stereo unspecified) as the molecule, how does the inhibition read?
A: -2.3%

Q: With `O=C(NCc1ccccc1)c1noc2c1CCc1sccc1-2` as the molecule, how does the inhibition read?
A: 0.0745%

Q: Which inhibition does the source give for `O=C(c1ccccc1F)N1CCCC1c1nccnc1-c1ncc[nH]1` (stereo unspecified) here?
A: 8.72%

Q: With `O=C1C(O)=C(c2ccc(O)c(O)c2)C(=O)C(O)=C1c1ccccc1` as the molecule, how does the inhibition read?
A: 66.9% (active)

Q: `CCC(Oc1ccccc1)C(=O)NCc1ccc2c(c1)OCO2` (stereo unspecified) was tested. Which inhibition did it give?
A: 6.67%

Q: Which inhibition does the source give for `N#Cc1ccc(NC(=O)Nc2cccn(Cc3ccccc3F)c2=O)cc1` here?
A: 86.6% (active)
